Out of some 1,300 compounds screened, about 25 (2%) were called active. The rule behind the calls is not given here. The sample as a whole holds a higher share of actives than the screen did.
Biological target: Estrogen receptor (Homo sapiens) (UniProt P03372)
Assay: ERα coactivator peptide binding inhibitors, primary screen, biochemical, LOPAC library, TR-FRET (AID 694);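 note: receptor was agonist-bound with estradiol present during the assay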
Details: TR-FRET ERalpha-coactivator peptide binding, stronger effect = higher value

Estrogen receptor (Homo sapiens), sequence (P03372 whole entry, looked up): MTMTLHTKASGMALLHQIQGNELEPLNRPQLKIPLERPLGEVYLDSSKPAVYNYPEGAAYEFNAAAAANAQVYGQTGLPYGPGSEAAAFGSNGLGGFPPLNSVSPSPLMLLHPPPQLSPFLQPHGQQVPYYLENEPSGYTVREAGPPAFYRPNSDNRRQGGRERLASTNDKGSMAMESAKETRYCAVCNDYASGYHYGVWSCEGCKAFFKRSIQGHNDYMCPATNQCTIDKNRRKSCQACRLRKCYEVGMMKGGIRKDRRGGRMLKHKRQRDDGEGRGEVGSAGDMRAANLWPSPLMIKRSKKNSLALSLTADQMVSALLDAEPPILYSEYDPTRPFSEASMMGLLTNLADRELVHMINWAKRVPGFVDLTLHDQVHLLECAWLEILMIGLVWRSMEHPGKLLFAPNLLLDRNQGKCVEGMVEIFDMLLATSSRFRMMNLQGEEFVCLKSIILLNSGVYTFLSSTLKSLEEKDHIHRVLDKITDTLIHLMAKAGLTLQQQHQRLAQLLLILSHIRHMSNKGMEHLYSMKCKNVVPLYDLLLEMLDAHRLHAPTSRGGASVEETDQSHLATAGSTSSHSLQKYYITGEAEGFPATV

| Compound | inhibition (at 45 µM) | inhibition (inhibition, at 15 µM) |
| --- | --- | --- |
| N#C/C(=C\c1ccc(O)c(O)c1)C(=O)NCCCNC(=O)/C(C#N)=C/c1ccc(O)c(O)c1 | 51.7% (inactive) | 37.2% |
| C=CC[C@H](N)C(=O)O | -2.53% (inactive) | -5.06% |
| CCN1/C(=C/C(C)=O)Sc2ccc(OC)cc21 | 0.62% (inactive) | -1.25% |
| OC[C@H]1O[C@@H](n2cnc3cncnc32)[C@H](O)[C@@H]1O | -0.26% (inactive) | -1.71% |
| COC(=O)c1c(-c2cc(OC)c(OC)c(OC)c2)c2ccnc(OCc3ncccn3)c2c(=O)n1Cc1ccnc(C)c1 | -0.01% (inactive) | 7.82% |
| CC(C)C1C2CCC(C2)C1N (configuration not stated) | -15.6% (inactive) | -0.95% |
| N#C/C(=C\c1c[nH]c2ccccc12)C(=O)c1ccc(O)c(O)c1 | 4.91% (inactive) | 10.1% |
| O=C1c2c(O)cc(O)cc2OC(c2ccc(O)c(O)c2)C1O (configuration not stated) | 7.88% (inactive) | 5.23% |
| CC(C)(C)c1onc(OCP(=O)(O)O)c1CC(N)C(=O)O (configuration not stated) | -28.3% (inactive) | -2.65% |
| Cc1cc(N)c2ccccc2[n+]1CCCCCCCCCC[n+]1c(C)cc(N)c2ccccc21 | 19.8% (inactive) | 30.1% |
| NC(C(=O)N[C@@H]1C(=O)N2C(C(=O)O)=C(Cl)CS[C@H]12)c1ccccc1 (some centres not stated) | -11.2% (inactive) | -2.54% |
| COc1cc2c(CCNC(C)=O)c[nH]c2cc1O | -5.77% (inactive) | -3% |
| CC(C)COCC(CN(Cc1ccccc1)c1ccccc1)N1CCCC1 (configuration not stated) | -5.09% (inactive) | 4.06% |
| C[N+](C)(C)CCOC(=O)CCC(=O)OCC[N+](C)(C)C | -6.43% (inactive) | 0.18% |
| C[N+](C)(C)CCC(=O)c1cccc2ccccc12 | 4.57% (inactive) | 3.36% |
| CCCCCCCCCCCCC/C=C/C(O)C(N)CO (configuration not stated) | 17.6% (inactive) | -17.3% |
| NCCCS(=O)(=O)O | -5.28% (inactive) | -0.89% |
| OC[C@H]1O[C@@H](n2cnc3c(NC4CCCC4)ncnc32)C(O)[C@H]1O (some centres not stated) | -0.88% (inactive) | 3.03% |
| Nc1ccc(N2C(=O)c3ccccc3C2=O)c(Cl)c1 | -4.66% (inactive) | -3.36% |
| NC[C@@H]1O[C@H](C23CC4CC(CC(C4)C2)C3)Cc2c1ccc(O)c2O | 6.83% (inactive) | -1.93% |
| OCCN1CCN(CC/C=C2/c3ccccc3Sc3ccc(C(F)(F)F)cc32)CC1 | 3.87% (inactive) | 3.25% |

| Compound | inhibition (at 45 µM) | inhibition (inhibition, at 15 µM) |
| --- | --- | --- |
| O=C(Cc1ccc(Cl)c(Cl)c1)OCCN1CCCC1 | -23.1% (inactive) | -1.83% |
| CC(C)[C@@H]1NC(=O)[C@H](CCCCN)NC(=O)[C@@H](Cc2c[nH]c3ccccc23)NC(=O)[C@H](Cc2ccc(O)cc2)NC(=O)[C@H](C)N(C)C(=O)[C@H](Cc2ccccc2)NC1=O | 5.89% (inactive) | -1.62% |
| C[C@@H](CN1CCC(Cc2ccccc2)CC1)[C@@H](O)c1ccc(O)cc1 | -2% (inactive) | 1.32% |
| Cc1cccc(/C=C/c2ccccc2)n1 | 4.39% (inactive) | 12.3% |
| CSC(N)=NCCC[C@H](N)C(=O)O | 0.58% (inactive) | -0.49% |
| CNC(=O)Oc1ccc2c(c1)[C@]1(C)CCN(C)[C@@H]1N2C | -8.56% (active) | 56.6% |
| CC(=O)N1CCN(c2ccc(OC[C@H]3CO[C@](Cn4ccnc4)(c4ccc(Cl)cc4Cl)O3)cc2)CC1 | -0.23% (inactive) | 1.67% |
| COc1ccc(/C=C/C(=O)Nc2ccccc2C(=O)O)cc1OC | 3.42% (inactive) | 4.38% |
| CC1=C(CC(=O)O)c2cc(F)ccc2/C1=C\c1ccc(S(C)(=O)=O)cc1 | 2.44% (inactive) | 2.34% |
| Cc1cnc(NC(=O)C2=C(O)c3ccccc3S(=O)(=O)N2C)s1 | 1.42% (inactive) | -3.85% |
| NC(=O)c1cccc(N)c1 | -6.67% (inactive) | 0.5% |
| COc1ccccc1N1CCN(CCN(C(=O)c2ccc(I)cc2)c2ccccn2)CC1 | 10.1% (inactive) | 2.05% |
| COc1ccccc1N1CCN(CCCNc2cc(=O)n(C)c(=O)n2C)CC1 | 4.48% (inactive) | 2.87% |
| CCCc1c(OCCCOc2ccc(OCC(=O)O)cc2)ccc(C(C)=O)c1O | -1.06% (inactive) | 5.6% |
| CC(=O)N[C@@H](CS)C(=O)O | -7.68% (inactive) | -8.08% |
| Cc1cccc(C)c1NC(=O)C[N+](C)(C)C | 0.37% (inactive) | -1.43% |
| N=c1ccn2c(n1)OC1[C@@H](O)[C@@H](CO)O[C@H]12 (some centres not stated) | -2.34% (inactive) | 1.25% |
| NCCNS(=O)(=O)c1cccc2cnccc12 | -4.68% (inactive) | -3.64% |
| O=C(Nc1cc(C(=O)Nc2ccc(S(=O)(=O)O)cc2S(=O)(=O)O)cc(C(=O)Nc2ccc(S(=O)(=O)O)cc2S(=O)(=O)O)c1)Nc1cc(C(=O)Nc2ccc(S(=O)(=O)O)cc2S(=O)(=O)O)cc(C(=O)Nc2ccc(S(=O)(=O)O)cc2S(=O)(=O)O)c1 | 22.9% (inactive) | 17.2% |
| CC[C@@H](C)[C@H]1O[C@]2(CC[C@@H]1C)C[C@@H]1C[C@@H](C/C=C(\C)[C@@H](O[C@H]3C[C@H](OC)[C@@H](O[C@H]4C[C@H](OC)[C@@H](O)[C@H](C)O4)[C@H](C)O3)[C@@H](C)/C=C/C=C3\CO[C@@H]4[C@H](O)C(C)=C[C@@H](C(=O)O1)[C@]34O)O2 | -0.86% (inactive) | 3.41% |
| Nc1ncnc2c1ncn2[C@@H]1O[C@H](C(=O)NC2CC2)[C@H](O)C1O (some centres not stated) | -7.62% (inactive) | -0.92% |

| Compound | inhibition (at 45 µM) | inhibition (inhibition, at 15 µM) |
| --- | --- | --- |
| Nc1nc2c(nc(Br)n2C2OC3COP(=O)(O)O[C@@H]3C2O)c(=O)[nH]1 (some centres not stated) | -3.13% (inactive) | -2.06% |
| CN1CCN(c2nc3cc(C(F)(F)F)ccc3n3cccc23)CC1 | -8.98% (inactive) | -4.03% |
| Cc1cc2c(cc1Cl)N(C(=O)Nc1ccnc3ccccc13)CC2 | -4.11% (inactive) | 1.97% |
| C=CCN1CCc2c(cc(O)c(O)c2Br)[C@@H](c2ccccc2)C1 | 2.69% (inactive) | 6.75% |
| O=c1[nH]c2cc(C(F)(F)F)ccc2n1-c1cc(C(F)(F)F)ccc1O | 2.02% (inactive) | 1.4% |
| COc1cc(C(O)C(=O)O)ccc1O (configuration not stated) | -7.3% (inactive) | 0.57% |
| CCCCCCCC/C=C\CCCCCCCC(=O)NCCO | 7.02% (inactive) | 9.1% |
| CC(C)C[C@H](NC(=O)[C@@H](O)[C@H](N)Cc1ccccc1)C(=O)O | -3.72% (inactive) | 0.08% |
| O=C(Nc1cccc(C(=O)Nc2ccc(S(=O)(=O)O)c3cc(S(=O)(=O)O)cc(S(=O)(=O)O)c23)c1)Nc1cccc(C(=O)Nc2ccc(S(=O)(=O)O)c3cc(S(=O)(=O)O)cc(S(=O)(=O)O)c23)c1 | -3.86% (inactive) | -2.37% |
| Cc1nc(N=Nc2ccc(S(=O)(=O)O)cc2S(=O)(=O)O)c(COP(=O)(O)O)c(C=O)c1O | -1.62% (inactive) | 2.87% |
| O=S(=O)(c1cccc2c(Cl)cccc12)N1CCCNCC1 | -6.25% (inactive) | -1.24% |
| C[C@]12CCC(=O)C=C1CC[C@@H]1[C@@H]2[C@@H](O)C[C@@]2(C)[C@H]1CC[C@]2(O)C(=O)COC(=O)CCC(=O)O | 0.81% (inactive) | 1.7% |
| O=c1c2ccccc2nc2n1CCc1c-2[nH]c2ccccc12 | 2.93% (inactive) | 1.11% |
| Cn1cc(C(F)(F)F)nc1-c1ccc(OCC(O)CNCCOc2ccc(O)c(C(N)=O)c2)cc1 (configuration not stated) | -4.07% (inactive) | -6.05% |
| OCC1O[C@H](O)C(Cl)C(O)C1O (some centres not stated) | 2.62% (inactive) | 2.64% |
| N[C@@H](CCCC(=O)O)C(=O)O | -21.2% (active) | 50.5% |
| CC1(C)CCC2=C(O1)c1ccccc1C(=O)C2=O | 0.18% (inactive) | -0.19% |
| O=c1[nH]c2cc(Cl)c(Cl)cc2[nH]c1=O | -4.07% (inactive) | 3.65% |
| CSc1nc(N)c2ncn([C@@H]3O[C@H](COP(=O)(O)OP(=O)(O)OP(=O)(O)O)[C@H](O)C3O)c2n1 (some centres not stated) | -1.74% (inactive) | -5.35% |
| Cn1c(=O)c2c(nc(/C=C/c3cccc(Cl)c3)n2C)n(C)c1=O | 0.97% (inactive) | -2.61% |
| NC(N)=NC(N)=Nc1cccc(Cl)c1 | -5.64% (inactive) | -4.32% |

| Compound | inhibition (at 45 µM) | inhibition (inhibition, at 15 µM) |
| --- | --- | --- |
| C[n+]1cc2c3c(ccc2c2ccc4cc5c(cc4c21)OCO5)OCO3 | 7.36% (inactive) | 3.96% |
| NC(CO)C(=O)NNCc1ccc(O)c(O)c1O (configuration not stated) | 90.3% [fluorescence artefact?] (active) | 63.1% |
| CN(C)CCOC(c1ccccc1)c1ccccc1 | 0% (inactive) | 1.48% |
| CCCn1c(=O)c2c(ncn2C)n(CCC)c1=O | 5.51% (inactive) | -1.66% |
| CN(C)CCCCSC(=N)N | -2.28% (inactive) | 0.11% |
| CN(C)CCCN1c2ccccc2Sc2ccc(C(F)(F)F)cc21 | 1.43% (inactive) | 1.81% |
| NCCNC(=O)c1ccc(Cl)cc1 | -1.66% (inactive) | 0.74% |
| COc1cc2c(cc1O)CC[C@@H]1[C@@H]2CC[C@]2(C)[C@@H](O)CC[C@@H]12 | 1.97% (inactive) | 3.36% |
| CC[N+](CC)(CC)CC(=O)Nc1c(C)cccc1C | -2.22% (inactive) | 1.79% |
| CN1CCc2c(cc(O)c(O)c2Cl)C(c2cccc(Cl)c2)C1 (configuration not stated) | 7.51% (inactive) | 4.56% |
| Cn1c(=O)c2[nH]c(C3CCCC3)nc2n(C)c1=O | 1.28% (inactive) | -1.01% |
| CC(=O)NCCc1c[nH]c2ccc(O)cc12 | -5.1% (inactive) | 4.29% |
| CC(=O)O[C@H]1CC2(C)[C@@H](C[C@@H](O)[C@H]3[C@@]4(C)CC[C@@H](O)[C@@H](C)[C@@H]4CC[C@@]32C)C1=C(CCC=C(C)C)C(=O)O (some centres not stated) | 80.4% (inactive) | 14.2% |
| Cc1c(C)c2c(c(C)c1O)CCC(C)(CN1CCN(c3cc(N4CCCC4)nc(N4CCCC4)n3)CC1)O2 (configuration not stated) | -11.9% (inactive) | -0.19% |
| Nc1c(S(=O)(=O)O)cc(Nc2ccc(Nc3nc(Cl)nc(Nc4ccc(S(=O)(=O)O)cc4)n3)c(S(=O)(=O)O)c2)c2c1C(=O)c1ccccc1C2=O | 75.2% [fluorescence artefact?] (active) | 58.5% |
| NCC(O)C1CCCCCCC1 (configuration not stated) | -4.78% (inactive) | 1.99% |
| CCCCCCCCCCCCCCSCC(=O)O | 97.7% [fluorescence artefact?] (active) | 66.6% |
| [N-]=[N+]=Nc1ccc(C(=O)CSC[C@H](NC(=O)CC[C@H](N)C(=O)O)C(=O)NCC(=O)O)cc1 | 75.4% [fluorescence artefact?] (active) | 74% |

Reference: PubChem BioAssay AID694 (Emory University Molecular Libraries Screening Center, 2007)
